# According to the supplement of paper PMC8728848:
# Many of the other results were omitted from the sample, so the strongest signals are more common in it than they were.
# B1: PX9937A-bvu-521-23-521 (Bacteroides vulgatus) (protein)
# chain: LDLAPEDYYGAGNFWKEASQPKAFMLGLHAQLRSYYDMFYTLGELRGGTQRVGTSSLNTSLNYADIRSQNISEDIPGISNWNGLYSPIMQVNHFIQEVENGCTFLDDATRSRYLGQAYGMRALYYFMLYRTFGGVPLITKVDILDGKPSADKFYVERATPEATMEFIKADINKSENYFGNNTSFDAYDWSRYATLMLKAEIYMWAAKVSITGFTATGATDLQTAKTALSGIIGHFELMDNFASIFSCDNKKNTEIIFAMPFIEGEASNDGGRFLYQDAVFLGQAYGRNGKVIEKDTLNLKGTGGVFRDEYTEDFWKTFKEGDSRRDATFMEYYMKNDNGTLSEFGCVMKKRIGTINSNDNRIYISDIPVYRYADALLMMAEIENGLNNPCASYINEVRKRAYGDTFEENKYTEGSYAENELAILQERDKEFVSEGKRWFDVLRMHDASGRSLVFSANANYPGTNPILGTEEAYKMLWPVNIGTLNVNPLLTQTPGYGKK
# What was measured:
# Assay in all cases: glycan array binding signal (z-score within array); higher = stronger binding
# Details in all cases: glycan notation: IUPAC condensed, linker removed
# GalNAc(b1-4)GlcNAc = biological target: GalNAc(b1-4)GlcNAc
# Procedure, shortened: (§1)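 The Consortium for Functional Glycomics database supplied 3228 glycan arrays, of which those lacking an available protein sequence were dropped. The binding signal, a within-array Z-score, was averaged across arrays of the same protein sequence and across linkers. Negative scores can be read as non-binding.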
# [1] = biological target: GlcNAc(b1-2)Man(a1-3)[GlcNAc(b1-4)][GlcNAc(b1-2)Man(a1-6)]Man(b1-4)GlcNAc(b1-4)[Fuc(a1-6)]GlcNAc
# Procedure, shortened: as §1
# GlcNAc(b1-3)Fuc = biological target: GlcNAc(b1-3)Fuc
# Procedure, shortened: as §1
# [2] = biological target: GlcNAc(b1-3)Gal(b1-4)GlcNAc(b1-2)Man(a1-3)[GlcNAc(b1-3)Gal(b1-4)GlcNAc(b1-2)Man(a1-6)]Man(b1-4)GlcNAc(b1-4)GlcNAc
# Procedure, shortened: as §1
# [3] = biological target: GlcNAc(b1-3)Gal(b1-4)GlcNAc(b1-3)Gal(b1-4)GlcNAc(b1-3)Gal(b1-4)GlcNAc(b1-2)[GlcNAc(b1-3)Gal(b1-4)GlcNAc(b1-3)Gal(b1-4)GlcNAc(b1-3)Gal(b1-4)GlcNAc(b1-6)]Man(a1-6)[GlcNAc(b1-3)Gal(b1-4)GlcNAc(b1-3)Gal(b1-4)GlcNAc(b1-3)Gal(b1-4)GlcNAc(b1-2)Man(a1-3)]Man(b1-4)GlcNAc(b1-4)[Fuc(a1-6)]GlcNAc
# Procedure, shortened: as §1
# [4] = biological target: GlcNAc(b1-3)Gal(b1-4)GlcNAc(b1-3)Gal(b1-4)GlcNAc(b1-3)Gal(b1-4)GlcNAc(b1-3)Gal(b1-4)GlcNAc(b1-2)Man(a1-3)[GlcNAc(b1-3)Gal(b1-4)GlcNAc(b1-3)Gal(b1-4)GlcNAc(b1-3)Gal(b1-4)GlcNAc(b1-3)Gal(b1-4)GlcNAc(b1-2)Man(a1-6)]Man(b1-4)GlcNAc(b1-4)[Fuc(a1-6)]GlcNAc
# Procedure, shortened: as §1
# [5] = biological target: GlcNAc(b1-3)Gal(b1-4)GlcNAc(b1-6)[GlcNAc(b1-3)]Gal(b1-4)GlcNAc
# Procedure, shortened: as §1
# Kdn(a2-3)Gal(b1-3)GalNAc = biological target: Kdn(a2-3)Gal(b1-3)GalNAc
# Procedure, shortened: as §1
# Kdn(a2-3)Gal(b1-4)Glc = biological target: Kdn(a2-3)Gal(b1-4)Glc
# Procedure, shortened: as §1
# [6] = biological target: Man(a1-2)Man(a1-3)[Man(a1-2)Man(a1-6)]Man(a1-6)[Man(a1-2)Man(a1-2)Man(a1-3)]Man(b1-4)GlcNAc(b1-4)GlcNAc
# Procedure, shortened: as §1
# Man(a1-6)Man = biological target: Man(a1-6)Man
# Procedure, shortened: as §1
# [7] = biological target: Neu5Ac(a2-3)Gal(b1-3)GalNAc(b1-4)[Neu5Ac(a2-8)Neu5Ac(a2-3)]Gal(b1-4)Glc
# Procedure, shortened: as §1
# Neu5Ac(a2-3)Gal(b1-4)Glc = biological target: Neu5Ac(a2-3)Gal(b1-4)Glc
# Procedure, shortened: as §1
# [8] = biological target: Neu5Ac(a2-3)Gal(b1-4)GlcNAc(b1-2)Man(a1-3)[GlcNAc(b1-4)][Neu5Ac(a2-3)Gal(b1-4)GlcNAc(b1-2)Man(a1-6)]Man(b1-4)GlcNAc(b1-4)GlcNAc
# Procedure, shortened: as §1
# [9] = biological target: Neu5Ac(a2-3)Gal(b1-4)GlcNAc(b1-2)[Neu5Ac(a2-3)Gal(b1-4)GlcNAc(b1-6)]Man(a1-6)[Neu5Ac(a2-3)Gal(b1-4)GlcNAc(b1-2)Man(a1-3)][GlcNAc(b1-4)]Man(b1-4)GlcNAc(b1-4)GlcNAc
# Procedure, shortened: as §1
# [10] = biological target: Neu5Ac(a2-3)Gal(b1-4)[Fuc(a1-3)]GlcNAc(b1-6)[Gal(b1-3)]GalNAc
# Procedure, shortened: as §1
# [11] = biological target: Neu5Ac(a2-6)Gal(b1-4)GlcNAc(b1-2)Man(a1-6)Man(b1-4)GlcNAc(b1-4)GlcNAc
# Procedure, shortened: as §1
# [12] = biological target: Neu5Ac(a2-6)Gal(b1-4)GlcNAc(b1-2)Man(a1-6)[GlcNAc(b1-2)Man(a1-3)]Man(b1-4)GlcNAc(b1-4)GlcNAc
# Procedure, shortened: as §1
# [13] = biological target: Neu5Ac(a2-6)Gal(b1-4)GlcNAc(b1-3)Gal(b1-4)GlcNAc(b1-3)Gal(b1-4)GlcNAc(b1-2)Man(a1-3)[Neu5Ac(a2-6)Gal(b1-4)GlcNAc(b1-3)Gal(b1-4)GlcNAc(b1-3)Gal(b1-4)GlcNAc(b1-2)Man(a1-6)]GalNAc
# Procedure, shortened: as §1
# [14] = biological target: Neu5Ac(a2-6)Gal(b1-4)GlcNAc(b1-3)GalNAc
# Procedure, shortened: as §1
# [15] = biological target: Neu5Ac(a2-6)GalNAc(b1-4)GlcNAc6S
# Procedure, shortened: as §1
# [16] = biological target: Neu5Ac(a2-8)Neu5Gc(a2-3)Gal(b1-4)GlcNAc
# Procedure, shortened: as §1
# [17] = biological target: Neu5Ac9Ac(a2-3)Gal(b1-4)GlcNAc
# Procedure, shortened: as §1
# [18] = biological target: Neu5Ac9Ac(a2-6)Gal(b1-4)GlcNAc
# Procedure, shortened: as §1
# Neu5Gc(a2-6)GalNAc = biological target: Neu5Gc(a2-6)GalNAc
# Procedure, shortened: as §1
# [19] = biological target: Neu5Gc(a2-8)Neu5Gc(a2-3)Gal(b1-4)GlcNAc(b1-3)Gal(b1-4)GlcNAc
# Procedure, shortened: as §1
binder,measurement,setting,value
B1,glycan array binding signal (z-score),GalNAc(b1-4)GlcNAc,2.94
same,glycan array binding signal (z-score),[1],-0.211
same,glycan array binding signal (z-score),GlcNAc(b1-3)Fuc,2.63
same,glycan array binding signal (z-score),[2],2.54
same,glycan array binding signal (z-score),[3],-0.128
same,glycan array binding signal (z-score),[4],-0.708
same,glycan array binding signal (z-score),[5],-0.214
same,glycan array binding signal (z-score),Kdn(a2-3)Gal(b1-3)GalNAc,2.84
same,glycan array binding signal (z-score),Kdn(a2-3)Gal(b1-4)Glc,-0.287
same,glycan array binding signal (z-score),[6],-0.427
same,glycan array binding signal (z-score),Man(a1-6)Man,4.8
same,glycan array binding signal (z-score),[7],0.038
same,glycan array binding signal (z-score),Neu5Ac(a2-3)Gal(b1-4)Glc,0.96
same,glycan array binding signal (z-score),[8],-0.062
same,glycan array binding signal (z-score),[9],-0.581
same,glycan array binding signal (z-score),[10],-0.51
same,glycan array binding signal (z-score),[11],-0.252
same,glycan array binding signal (z-score),[12],-0.416
same,glycan array binding signal (z-score),[13],0.232
same,glycan array binding signal (z-score),[14],-0.431
same,glycan array binding signal (z-score),[15],0.342
same,glycan array binding signal (z-score),[16],10.6
same,glycan array binding signal (z-score),[17],0.442
same,glycan array binding signal (z-score),[18],0.304
same,glycan array binding signal (z-score),Neu5Gc(a2-6)GalNAc,-0.419
same,glycan array binding signal (z-score),[19],-0.58
